In PubChem BioAssay one finds composite z-score, composite Z-score and z-score data, which are given here for 6 compounds.

One assay has as its target Albumin (Bos taurus) (UniProt P02769). As to the kind of experiment: bovine serum albumin binders on microarray, profiling panel, artefact control for SMM control protein annotation, biochemical, small-molecule microarray, Alexa647 label, 635/667 nm fluorescence (AID 1118).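 Note: score merges 667 nm emission intensity and signal-to-noise per printed compound spot.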 The settings on record: BSA-A647 binding, fluorescence 635 nm, higher = more signal.
A short description of assay [1]: small-molecule microarray binders of probe aXIP, primary screen, biochemical, NeuroSMM set, 635/667 nm fluorescence (AID 1119).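 Note: probe is the protein aXip251-270 applied at 1 µg/mL to compound-printed slides; binding of probe to printed compounds measured as 667 nm fluorescence plus signal to noise.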 The settings on record: higher = more signal, called active from +8 up or from −8 down.
Assay [2] can be described thus: small-molecule binders of probe aNOTCH3, primary screen, biochemical, small-molecule microarray, 635/667 nm fluorescence (AID 1120).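 Note: probe is a biotin-tagged antibody raised against NOTCH3 rather than NOTCH3 protein; score merges spot fluorescence near 667 nm with spot signal to noise.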 The settings on record: higher = more signal.
A short description of assay [3]: small-molecule binders of probe aNOTCH2, primary screen, biochemical, small-molecule microarray, 635/667 nm fluorescence (AID 1121).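 Note: score merges feature fluorescence read at 667 nm with its signal to noise.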 The settings on record: higher = more signal.
In assay [4] the target is Carbonic anhydrase 2 (Homo sapiens) (UniProt P00918). As to the kind of experiment: CAII small-molecule binders, profiling panel, biochemical, small-molecule microarray, Alexa647-labelled CAII (AID 1122). Particulars: CAII-A647 binding fluorescence, higher = more signal.
The nature of assay [5]: COS7 lysate on small-molecule microarray, probe aHis, 635 nm (AID 1123).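 Note: z-score combines 667nm fluorescence intensity with signal-to-noise per printed compound spot.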 Particulars: COS7 cell lysate, fluorescence, higher = more signal.
Assay [6] is described as follows: compound binding in COS7 lysate, probe aLAP1, primary screen, cell lysate, small-molecule microarray (AID 1124).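 Note: lysate comes from COS7 cells expressing LAP1 and is applied at 0.3 µg/mL; score merges spot fluorescence near 667 nm with signal-to-noise over triplicate slides.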 Particulars: probe aLAP1, fluorescence, higher = more signal.
Another assay relates to Sam68 (KHDRBS1). Description: Sam68 small-molecule binders, primary screen, biochemical, small-molecule microarray, 635 nm fluorescence (AID 1125).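 Note: score merges 667 nm channel intensity with signal to noise over triplicate slides.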 Particulars: small-molecule microarray binding, higher = more signal.
Assay [7] relates to Chordin-like protein 2 (CHRDL2). As to the kind of experiment: CHRDL2 small-molecule binders, primary screen, biochemical, small-molecule microarray, 635 nm fluorescence (AID 1126).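 Note: printed compound slides probed with Chrdl2 protein at 4 µg/mL for 1 h at 4 C; score merges 667 nm emission intensity with signal to noise over three replicate slides.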 Particulars: small-molecule microarray binding, fluorescence 635 nm; higher = more signal.
The target in assay [8] is Concanavalin-A (Canavalia ensiformis) (UniProt P02866). Description: ConA small-molecule binders, primary screen, artefact control for SMM control protein annotation, biochemical, small-molecule microarray, Alexa647 label, 635 nm (AID 1127).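 Note: z combines 667 nm emission intensity with signal-to-noise across three replicate slides.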 Particulars: ConA-A647 binding fluorescence, higher = more signal.
Concanavalin-A (Canavalia ensiformis), sequence (P02866 whole entry, looked up): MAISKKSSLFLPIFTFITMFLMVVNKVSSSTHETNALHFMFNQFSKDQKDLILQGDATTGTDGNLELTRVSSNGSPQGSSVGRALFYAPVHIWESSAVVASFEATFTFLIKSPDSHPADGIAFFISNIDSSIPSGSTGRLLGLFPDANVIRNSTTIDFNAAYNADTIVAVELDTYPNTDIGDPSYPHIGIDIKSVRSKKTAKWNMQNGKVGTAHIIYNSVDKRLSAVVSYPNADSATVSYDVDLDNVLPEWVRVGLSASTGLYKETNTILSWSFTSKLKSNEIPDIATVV
Assay [9] can be described thus: anti-His antibody binders, primary screen, artefact control for SMM control protein annotation, biochemical, small-molecule microarray, 635 nm fluorescence (AID 1128).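 Note: score merges feature fluorescence with signal-to-noise for each printed compound spot.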 The settings on record: anti-His Alexa647 antibody binding, higher = more signal.
Assay [10] deals with Human papillomavirus type 1a E7 protein (residues 1-88). As to the kind of experiment: HPV1a E7 small-molecule binders, primary screen, biochemical, small-molecule microarray, residues 1-88, 635 nm (AID 1129). The settings on record: small-molecule microarray binding, fluorescence 635 nm; higher = more signal.
The target of assay [11] is Focal adhesion kinase 1 (Homo sapiens) (UniProt Q05397). As to the kind of experiment: small-molecule microarray binders of FAK, primary screen, biochemical, 635/667 nm fluorescence, BSA, DTT (AID 1130).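 Note: composite of spot emission at 667 nm and signal to noise over triplicate slides.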 Particulars: PTK2 binding, 635 nm fluorescence, higher = more signal.
Focal adhesion kinase 1 (Homo sapiens), sequence (Q05397 whole entry, looked up): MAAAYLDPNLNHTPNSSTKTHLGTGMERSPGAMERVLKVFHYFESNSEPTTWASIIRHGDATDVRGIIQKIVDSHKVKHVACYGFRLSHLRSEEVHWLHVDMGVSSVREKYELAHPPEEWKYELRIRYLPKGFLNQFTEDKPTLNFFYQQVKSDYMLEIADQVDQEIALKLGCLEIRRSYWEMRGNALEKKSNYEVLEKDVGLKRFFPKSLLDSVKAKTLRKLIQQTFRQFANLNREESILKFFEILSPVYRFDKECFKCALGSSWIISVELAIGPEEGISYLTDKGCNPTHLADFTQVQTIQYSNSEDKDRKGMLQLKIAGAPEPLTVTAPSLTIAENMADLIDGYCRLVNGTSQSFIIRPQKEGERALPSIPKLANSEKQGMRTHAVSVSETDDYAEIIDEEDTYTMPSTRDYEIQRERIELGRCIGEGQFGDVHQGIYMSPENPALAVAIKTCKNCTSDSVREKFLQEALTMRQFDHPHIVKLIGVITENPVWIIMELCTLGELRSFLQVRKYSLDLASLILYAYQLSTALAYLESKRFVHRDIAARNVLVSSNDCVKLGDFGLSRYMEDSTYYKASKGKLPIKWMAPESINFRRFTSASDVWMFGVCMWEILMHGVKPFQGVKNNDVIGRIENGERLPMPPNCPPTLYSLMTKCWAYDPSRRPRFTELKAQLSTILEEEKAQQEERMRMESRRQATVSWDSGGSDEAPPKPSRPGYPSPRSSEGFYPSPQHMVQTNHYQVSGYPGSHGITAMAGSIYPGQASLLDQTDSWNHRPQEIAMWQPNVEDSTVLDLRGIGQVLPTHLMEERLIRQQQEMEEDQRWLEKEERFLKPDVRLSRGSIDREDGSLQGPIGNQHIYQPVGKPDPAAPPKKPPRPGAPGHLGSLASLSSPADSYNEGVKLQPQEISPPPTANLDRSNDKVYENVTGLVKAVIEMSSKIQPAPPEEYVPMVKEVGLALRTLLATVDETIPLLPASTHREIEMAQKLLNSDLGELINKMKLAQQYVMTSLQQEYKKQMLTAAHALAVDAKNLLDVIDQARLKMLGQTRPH
Assay [12] relates to Fibrinogen (Alexa647-labelled). Description: fibrinogen binders on compound microarrays, profiling panel, artefact control for SMM control-protein annotation, biochemical, small-molecule microarray, 635/667 nm fluorescence (AID 1131).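 Note: z-score merges 667 nm fluorescence with per-spot signal-to-noise over triplicate slides.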 Particulars: fibrinogen-A647 binding fluorescence, higher = more signal.
The target of assay [13] is Follistatin (Homo sapiens) (UniProt P19883). As to the kind of experiment: follistatin binders on small-molecule microarrays, primary screen, biochemical, small-molecule microarray, 635/667 nm fluorescence (AID 1132). The settings on record: FST binding, 635 nm fluorescence, higher = more signal.
Follistatin (Homo sapiens), sequence (P19883 whole entry, looked up): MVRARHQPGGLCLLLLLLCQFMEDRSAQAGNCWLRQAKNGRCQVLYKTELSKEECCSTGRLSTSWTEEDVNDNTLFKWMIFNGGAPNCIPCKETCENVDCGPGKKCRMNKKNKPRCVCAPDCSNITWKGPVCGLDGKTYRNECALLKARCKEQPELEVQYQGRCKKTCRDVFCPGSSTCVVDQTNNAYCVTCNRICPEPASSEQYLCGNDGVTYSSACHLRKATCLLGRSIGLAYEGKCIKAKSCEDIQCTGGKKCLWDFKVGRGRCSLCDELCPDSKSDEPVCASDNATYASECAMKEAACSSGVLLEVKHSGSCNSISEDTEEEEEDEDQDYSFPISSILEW
Assay [14] addresses Fibroblast growth factor 2 (Homo sapiens) (UniProt P09038). As to the kind of experiment: FGF2 binders on small-molecule microarrays, primary screen, biochemical, small-molecule microarray, 635/667 nm fluorescence (AID 1133). Particulars: small-molecule microarray binding, FGF2, fluorescence 635/667; higher = more signal.
Assay [15] in a line: mitochondrial membrane potential change in A549 cells, profiling panel, cell-based, JC-1 fluorescence, basal, 24 h, 100 nL (AID 1138).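 Note: A549 lung adenocarcinoma cells under basal conditions with no added stimulus; test concentration not given here.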 The settings on record: higher = more signal.
The test system of a further assay is Lefty1. As to the kind of experiment: Lefty1 binders on small-molecule microarrays, primary screen, biochemical, small-molecule microarray, 635/667 nm fluorescence (AID 1139). Particulars: small-molecule microarray binding, fluorescence 635/667; higher = more signal.
Assay [16] concerns wheat germ agglutinin (Triticum aestivum), Alexa647-labelled. Description: wheat germ agglutinin binders on compound microarrays, profiling panel, artefact control for SMM control-protein annotation, biochemical, small-molecule microarray, 635/667 nm fluorescence (AID 1140).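 Note: score merges 667 nm feature emission with signal to noise over triplicate slides.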 The settings on record: WGA-A647 binding, 635 nm fluorescence, higher = more signal.
Assay [17] concerns the target Luciferin 4-monooxygenase (Photinus pyralis) (UniProt P08659). As to the kind of experiment: firefly luciferase enzyme inhibitors, primary screen, biochemical, luminescence, purified enzyme, 2006 set (AID 1141).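 Note: cell-free assay with purified firefly luciferase at 100 ng per well in PBS; test concentration not given here.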 The settings on record: SteadyGlo luminescence, 30 min, higher = more signal, called active from +8 up or from −8 down.

Activity calls are given as the source filed them.

Fibroblast growth factor 2 (Homo sapiens), sequence (P09038 whole entry, looked up): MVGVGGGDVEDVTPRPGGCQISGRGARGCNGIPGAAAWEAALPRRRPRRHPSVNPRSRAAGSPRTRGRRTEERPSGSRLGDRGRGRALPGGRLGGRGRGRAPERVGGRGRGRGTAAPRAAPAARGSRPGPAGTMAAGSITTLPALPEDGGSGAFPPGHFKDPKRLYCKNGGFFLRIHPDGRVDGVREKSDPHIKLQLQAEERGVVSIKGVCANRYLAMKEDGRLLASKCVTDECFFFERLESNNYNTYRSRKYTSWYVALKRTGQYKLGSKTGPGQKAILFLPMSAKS
Albumin (Bos taurus), sequence (P02769 whole entry, looked up): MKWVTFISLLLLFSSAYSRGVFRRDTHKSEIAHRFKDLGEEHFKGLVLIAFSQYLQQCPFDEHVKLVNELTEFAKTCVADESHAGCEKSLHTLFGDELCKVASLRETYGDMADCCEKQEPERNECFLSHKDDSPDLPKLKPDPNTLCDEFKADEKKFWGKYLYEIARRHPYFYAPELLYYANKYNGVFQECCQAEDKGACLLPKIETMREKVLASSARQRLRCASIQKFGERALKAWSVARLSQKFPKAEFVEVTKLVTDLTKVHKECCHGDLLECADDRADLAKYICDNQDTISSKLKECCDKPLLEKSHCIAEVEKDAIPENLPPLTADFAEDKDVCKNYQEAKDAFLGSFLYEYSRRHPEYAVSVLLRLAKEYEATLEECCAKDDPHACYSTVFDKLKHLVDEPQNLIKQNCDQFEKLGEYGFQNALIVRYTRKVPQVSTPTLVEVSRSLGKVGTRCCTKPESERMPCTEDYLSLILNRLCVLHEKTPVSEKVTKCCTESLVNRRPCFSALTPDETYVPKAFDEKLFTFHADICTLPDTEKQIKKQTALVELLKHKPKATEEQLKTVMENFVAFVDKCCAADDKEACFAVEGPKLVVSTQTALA
Luciferin 4-monooxygenase (Photinus pyralis), sequence (P08659 whole entry, looked up): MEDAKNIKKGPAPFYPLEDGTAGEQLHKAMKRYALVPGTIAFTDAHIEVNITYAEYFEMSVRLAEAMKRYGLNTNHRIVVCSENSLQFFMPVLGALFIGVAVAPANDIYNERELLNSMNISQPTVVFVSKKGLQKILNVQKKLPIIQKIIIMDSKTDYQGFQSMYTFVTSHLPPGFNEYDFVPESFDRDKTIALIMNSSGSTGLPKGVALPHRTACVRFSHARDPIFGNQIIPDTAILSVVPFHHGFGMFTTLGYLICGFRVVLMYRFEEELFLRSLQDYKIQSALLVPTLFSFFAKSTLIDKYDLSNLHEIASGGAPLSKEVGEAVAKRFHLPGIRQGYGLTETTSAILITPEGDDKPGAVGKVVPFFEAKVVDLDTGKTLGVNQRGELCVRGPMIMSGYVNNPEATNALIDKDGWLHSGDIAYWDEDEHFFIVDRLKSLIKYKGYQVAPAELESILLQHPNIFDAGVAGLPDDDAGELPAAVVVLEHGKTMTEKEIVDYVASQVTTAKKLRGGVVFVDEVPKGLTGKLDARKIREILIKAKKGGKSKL

As for `COc1ccc([Si](C)(C)[C@H]2[C@H](CC(=O)N3CCC[C@H]3CO)O[C@@]3(C(=O)N(Cc4ccc(N5CCOC5=O)cc4)c4ccccc43)[C@@H]2C)cc1`, the composite z-score with Albumin (Bos taurus) was -0.195; in [2], 0.336; in assay [3], -0.075; in assay [4] it was 0.364; in assay [5] it was 1.89; in [6] it was 0.145. The composite z-score with Sam68 (KHDRBS1) worked out at 1.34; in assay [7] it was 0.731; in assay [8], 0.618; in assay [9], 2.43; in assay [10], 1.18; in assay [11], 0.395. Also, the composite z-score in [12] came to 0.692; in [13], 1.34; in [14], 1.56; in the assay with Lefty1 it was 1.16; in [16] it was 0.697. Besides, the composite Z-score in assay [1] was -0.0549 (inactive). The results for the z-score in [15] and in assay [17] were 2.59 and 0.31 (inactive), respectively.

For `CC(C)[Si]1(C(C)C)OCc2cc(C3CC3)nc(-c3ccc(Oc4ccccc4)cc3)c21`, the composite z-score with Albumin (Bos taurus) is -0.808; in assay [2], -0.177; in [3], -0.108; in assay [4] it was -0.204; in assay [5], 0.0215; in [6], -0.238. Besides, the composite z-score in the assay on Sam68 (KHDRBS1) was -0.459; in [7], -0.368; in assay [8], -0.725; in [9], -0.33; in assay [10], -1.1; in [11], -0.0826. Moreover, the composite z-score in assay [12] is -0.753; in assay [13] it was -0.538; in [14] it was -0.206; in the assay with Lefty1 it was -0.365; in [16], -0.596. For the same compound, the composite Z-score in assay [1] is -0.26 (inactive). The z-score is 0.546 in assay [15] and -0.311 (inactive) in [17].

On to `CCCC1(C(=O)OC)C=C2C(=C(C)C(=O)C2C)CN1` (stereo not given), for which the composite z-score is -0.15 in the assay with Albumin (Bos taurus); 0.0416 in assay [2]; -0.0936 in assay [3]; 0.664 in assay [4]; 1.24 in [5]; -0.293 in assay [6]. In addition, the composite z-score in the assay on Sam68 (KHDRBS1) is -0.406; in assay [7], -0.027; in assay [8] it was -2.2; in assay [9] it was 2.81; in [10], -0.0152; in [11], 0.0853. Besides, the composite z-score in [12] was 0.892; in assay [13], 0.503; in assay [14] it was -0.343; with Lefty1 it was -0.451; in [16], 0.594. Also, the composite Z-score in assay [1] is 0.931 (inactive). Besides, the z-score in assay [15] was 0.511; in assay [17] it was 2.26 (inactive).

As for `COc1ccc(C#Cc2ccc3c(c2)[C@]2(C(=O)N3)[C@H](c3ccc(O)cc3)N3[C@H](c4ccccc4)[C@H](c4ccccc4)OC(=O)[C@H]3[C@@H]2C(=O)Nc2nc3ccccc3s2)cc1`, the composite z-score is 0.67 in the assay with Albumin (Bos taurus); -0.014 in [2]; 0.117 in [3]; 0.61 in assay [4]; 2.47 in assay [5]; 0.98 in [6]. The composite z-score in the assay on Sam68 (KHDRBS1) turned out to be 1.29; in [7], 0.428; in assay [8], 1.08; in [9] it was 0.269; in assay [10] it was 1.25; in [11], 0.359. Also, the composite z-score came out at 0.983 in assay [12]; 1.29 in [13]; 0.964 in [14]; 0.882 in the assay with Lefty1; 0.768 in assay [16]. Besides, in assay [1], the composite Z-score was 0.276 (inactive). Besides, the values for the z-score in assay [15] and in assay [17] were -2.1 and -1.28 (inactive), respectively.

In the case of `CC(=O)N1CC2(CC2)CC1c1ccccc1` (stereo not given), the composite z-score with Albumin (Bos taurus) turned out to be 0.336; in [2], 0.77; in assay [3], 0.172; in assay [4], 0.671; in [5], 1.88; in [6], 0.562. In addition, the composite z-score in the assay with Sam68 (KHDRBS1) was 0.913; in assay [7], 0.0586; in assay [8], -0.0459; in assay [9], 0.712; in [10], 0.678; in assay [11], 0.277. Besides, the composite z-score in assay [12] was 0.59; in [13], -0.0582; in [14] it was 1.6; with Lefty1 it was -0.46; in assay [16], 0.251. For the same compound, the composite Z-score in [1] was 0.204 (inactive). Further, the z-score in assay [15] was 0.033; in assay [17], 2.49 (inactive).

For `[N-]=[N+]=Nc1ccccc1[C@H]1OC(c2ccc(OCCCO)cc2)=N[C@@]1(Cc1ccccc1)C(=O)NCCN1CCOCC1`, the composite z-score with Albumin (Bos taurus) turned out to be 0.887; in assay [2], 0.457; in assay [3], 0.117; in assay [4], 0.529; in assay [5], 2.87; in [6], 0.634. In addition, the composite z-score in the assay with Sam68 (KHDRBS1) turned out to be 1.3; in assay [7], 0.0045; in assay [8] it was 1.16; in assay [9] it was 1.65; in assay [10] it was 1.23; in [11] it was 0.309. The composite z-score was determined as 0.996 in assay [12]; 1.21 in [13]; 0.989 in [14]; 0.624 in the assay with Lefty1; 1.2 in assay [16]. Besides, the composite Z-score in assay [1] is 1.16 (inactive). In addition, the z-score in assay [15] is 2.49; in assay [17], -4.32 (inactive).
